The structures appear in SMILES notation. The campaign covered roughly 410,000 compounds. About 18,000 (4.4%) were called active. Not shown: some 7% with an inconclusive outcome. Cut-off read from the data, not from the text of the source: active = activity change below about -60%; inconclusive = no clear call, values can overlap the other calls; inactive = above about -39%. For the sample, actives were picked, then their nearest neighbours and some compounds at random.
% is set by controls: 0 for no effect and ±100 for the full control effect.

The experiment is described as follows: qHTS Assay for inhibitors of the human cytomegalovirus (HCMV). The note with it: HFF cells, HCMV-luciferase reporter, 72 h; at 57.5 µM; hits give low values. An outline of the steps: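 HFF cells seeded 16 h at 37C, treated with compounds, infected with luciferase-reporter HCMV at MOI 1 PFU/cell; luciferase read at 72 h post infection, normalized to buffer-only and Salinomycin controls.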
For `O=C(NNC(=O)c1cccc(S(=O)(=O)Nc2ccc(Cl)cc2)c1)c1ccc(=O)[nH]c1`, the activity change, negative = inhibition is 24% (inactive).
For `CC(=O)N1CCc2cc(S(=O)(=O)Nc3ccccc3N3CCN(C)CC3)ccc21` the value was -37.8% (inactive).
For `O=C1CCC(=O)N1CCC(=O)N(C(=O)NC1CCCCC1)C1CCCCC1`, the activity change, negative = inhibition is 14.3% (inactive).
For `CCCNC(=O)N1CCC2(CC1)CN(C(=O)CN1CCOCC1)[C@H](CO)c1[nH]c3cc(OC)ccc3c12` the value was 0.475% (inactive); for `CCOc1ccc(NC(=O)Cn2cc(C(=O)c3ccc(C)cc3)c(=O)c3cc4c(cc32)OCCO4)cc1`, 11.7% (inactive).
For `Cc1ccnc(NC(c2ccc(C(F)(F)F)cc2)c2ccc3cccnc3c2O)c1` (stereo unspecified) the value was -97.9% (active).
For the molecule `CC(C)c1ccc(CN2C(=O)C(n3ccc4ccccc43)c3cccc(F)c32)cc1` (stereo unspecified), the activity change, negative = inhibition is -19.8% (inactive).
For `CCCSc1ncc(Cl)c(C(=O)Nc2c(C(=O)Nc3ccccc3)oc3ccccc23)n1` the value was -20.1% (inactive).
For `CC(=O)Nc1ccc(S(=O)(=O)N2CCn3cccc3C2C)cc1` (stereo unspecified), the activity change, negative = inhibition was 36.8% (inactive).
The result for `COc1ccccc1CNC(=O)c1ccccc1NC(=O)c1nsc2ccccc12` reads 12.6% (inactive); that for `COc1ccc2oc(-c3ccc(C)c(NC(=O)c4sc5ccccc5c4Cl)c3)nc2c1`, 47.4% (inactive); that for `CCCCOc1ccc(C(=O)Nc2cccc(-c3nc4ccccc4o3)c2C)cc1`, -17.8% (inactive).
For `Cc1cccc(C(=O)Nc2ccc(-c3nc4ccccc4s3)c(C)c2)c1` the value was 55.1% (inactive); for `COc1ccc(-c2c3c(=O)n(C)c(=O)n(C)c3c3c(C)nc4ccccc4n23)cc1`, 6.41% (inactive); for `O=C(NCc1ccc(Cl)cc1)c1ccc2c(c1)nnn2C1CCCC1`, -1.14% (inactive).
For `CCCN(CCC)CCNC(=O)Cn1cnc2sc(C)c(S(=O)(=O)N3CCC(C)CC3)c2c1=O`, the activity change, negative = inhibition is 3.59% (inactive).
Turning to `CC(C)c1ccc(NC(=O)C2CCN(c3nc(-c4ccc(C(C)C)cc4)no3)CC2)cc1`, the activity change, negative = inhibition was -71.9% (active).
As to `COc1ccc(C2(CNC(=O)Cc3ccc(OC)c(OC)c3)CCCC2)cc1`, the activity change, negative = inhibition is -33.6% (inactive).
`CCN1N=C(c2ccccc2)CCC1=O`: the activity change, negative = inhibition was -24.2% (inactive).
Take `COc1ccc(CNC(=O)COCc2cc(-c3cccs3)on2)cc1OC`: the activity change, negative = inhibition was -28.2% (inactive).
For `CC(=O)c1cc(C#N)c(N2CCCCC2)nc1C` the value was -92.4% (active); for `COc1ccc(NC(=O)COC(=O)CNC(=O)C2CCCCC2)cc1`, 16% (inactive).
For `CCCCNC(=O)c1ccc2c(c1)NC(=O)C(C(C)C)N2` (stereo unspecified) the value was 7.34% (inactive); for `CCCSc1nc2sc3c(c2c(=O)n1-c1cccc(Br)c1)CC(C)(C)OC3`, -0.221% (inactive); for `O=C(CCn1c(=O)c2sccc2n(Cc2ccc(F)cc2)c1=O)NCc1ccc2c(c1)OCO2`, 14.2% (inactive).
Regarding `CCOC(=O)c1ccc(NC(=O)CC2C(=O)N(c3ccccc3)C(=O)N2Cc2cccs2)cc1` (stereo unspecified), the activity change, negative = inhibition is 16.8% (inactive).
For `O=C(COc1ccc(Br)cc1)OCC(=O)c1ccc[nH]1` the value was 42.3% (inactive); for `Cc1ccc(CNC(=O)C2CC(c3ccccc3[N+](=O)[O-])=NO2)o1` (stereo unspecified), -11.5% (inactive); for `CCOC(=O)c1cc2c(=O)n3ccccc3nc2n(CCCOC)c1=NC(=O)C(C)Oc1ccccc1` (stereo unspecified), -1.73% (inactive).
For `N#C/C(=C/c1cccc([N+](=O)[O-])c1)c1nnc2n1CCCCC2` the value was -95.5% (active); for `COc1cc(Cl)c(C)cc1Nc1nnc(-n2nc(C)cc2C)c2ccccc12`, 16.8% (inactive).
For `O=S1(=O)CC(N2CCSCC2)CN1Cc1cn(Cc2cccc(Cl)c2)nn1` (stereo unspecified) the value was -0.598% (inactive); for `CCOC(=O)c1c(-c2ccc(C)cc2)csc1/N=C(\C)C1=C(O)c2ccccc2C1=O`, -62.8% (active).
Regarding `O=C(NC1CCCC1)N1CC(=O)N2[C@H](C1)[C@@H](c1ccc(Br)cc1)[C@@H]2CO`, the activity change, negative = inhibition was 13.9% (inactive).
The result for `Cc1ccc2nc(-c3ccc(Br)cc3)cn2c1` reads -89.7% (active); that for `CCOC(=O)C1SC2(C(F)(F)C(F)F)CC1(O)c1c(c(OC)c3occc3c1OC)O2` (stereo unspecified), -23.2% (inactive).
For `COc1cc(C(=O)NCCc2csc3nc(-c4ccccc4C)nn23)cc(OC)c1OC` the value was 7.41% (inactive).
The result for `CC(C)NC(=O)c1nn(-c2ccccc2F)nc1CO` reads -26.3% (inactive).
As to `CC(C)c1ccc(NS(=O)(=O)c2ccc3[nH]cc(C(=O)NC4CCCC4)c(=O)c3c2)cc1`, the activity change, negative = inhibition is 9.04% (inactive).
Regarding `CCOC(=O)C1Sc2[nH]c(=O)sc2C(c2ccc(Cl)cc2)C1C(=O)OCC` (stereo unspecified), the activity change, negative = inhibition was -32.8% (inactive).
`Cc1cc(NC(=O)c2cccc(Cl)c2)ccc1-c1cc2ccccc2oc1=O`: the activity change, negative = inhibition is 28.2% (inactive).
The result for `CCN(CC(=O)Nc1cccc(S(N)(=O)=O)c1)Cc1nc2ccccc2c(=O)[nH]1` reads -27.6% (inactive).
For `CCC(=O)N1CCc2cc(S(=O)(=O)NC(Cc3ccccc3)C(=O)NCc3ccc(C)cc3)ccc21` (stereo unspecified) the value was 5.04% (inactive); for `CC(C)c1nc2sc3c(c2c(=O)n1N)CC(C)(C)OC3`, -18.9% (inactive).
For `Cc1cccc(N(C)C(=O)CS(=O)(=O)c2cccc3nsnc23)c1`, the activity change, negative = inhibition was -14.6% (inactive).
The result for `Cc1nc(S(=O)(=O)c2ccc(Br)cc2)nc2c1CCC2` reads 6.93% (inactive); that for `CCc1ccccc1OCCSc1nc(-c2cccs2)nc2cc(=O)[nH]n12`, -12.5% (inactive); that for `CCCCCCc1cc2cc(-c3nnc(-c4ccccc4)o3)c(=O)oc2cc1O`, -100% (active).
For the molecule `O=C(OC12CC3CC(CC(C3)C1)C2)c1ccc(NCc2cc(O)ccc2O)cc1`, the activity change, negative = inhibition was -100% (active).
For `CCc1ccccc1NC(=S)N(CCN1CCCCCC1)Cc1ccco1` the value was 29.5% (inactive).
For `Cc1nnc(SCC(=O)NCc2ccccc2Cl)c2nn(-c3ccccc3)c(C)c12` the value was -12.6% (inactive); for `CCOc1ccc(Br)cc1CSC(=N)N`, -73.3% (active); for `Cc1ccc2c(=O)c(C(=O)c3ccc(Cl)cc3)cn(CC(=O)NC3CCCCC3)c2n1`, -0.369% (inactive).
For `CCCN(CCC)CCCNC(=O)Cn1ncc2c3ccccc3n(Cc3ccccc3)c2c1=O` the value was -11.9% (inactive); for `Cc1cc(C(=O)NC2CC(C)(C)Cc3c2cnn3-c2ccccc2)n[nH]1` (stereo unspecified), -4.62% (inactive).
As to `CCC(C)N(C(=O)COC(=O)C1C(C(=O)OC)=C(C)NC(C)=C1C(=O)OC)C1CCS(=O)(=O)C1` (stereo unspecified), the activity change, negative = inhibition is -15.8% (inactive).
Regarding `COc1cccc(CNC(=O)c2cc(=O)[nH]c3ccc(S(=O)(=O)N4CCCCC4)cc23)c1`, the activity change, negative = inhibition was 0.829% (inactive).
`COc1ccc2c(c1)c(=O)c(S(=O)(=O)c1ccc(F)cc1)cn2CC(=O)Nc1ccc(C)cc1C`: the activity change, negative = inhibition was -7.71% (inactive).
The result for `Cc1[nH]c(N)nc(=S)c1CCCNc1ccccc1` reads -99.8% (active); that for `CCOc1cc(/C=N/NC(=O)c2cccc(S(=O)(=O)N3CCOCC3)c2)ccc1OCC(=O)N(C)C`, -10.8% (inactive).
Consider `CCc1ccc(N(CC(=O)Nc2sc3c(c2C(=O)OC)CCCC3)S(C)(=O)=O)cc1`, for which the activity change, negative = inhibition is 40.2% (inactive).
The result for `O=C(CSc1nnc(SCc2ccc(Cl)cc2)s1)N/N=C/c1ccccc1Cl` reads 13.9% (inactive); that for `COCCNc1nc(-n2nc(C)cc2C)nc2sc3c(c12)CCCC3`, -6.15% (inactive).
For `CCOC(=O)[C@]12CCCC=C1N(Cc1ccc3c(c1)OCO3)C(=O)[C@H](CC(=O)NCc1cccs1)C2` the value was 6% (inactive).
The result for `COc1ccc(C)cc1NC(=O)CN1c2cccc3cccc(c23)S1(=O)=O` reads -63.9% (active).
Take `COc1ccccc1N(C)S(=O)(=O)c1ccc(C(=O)N2CCC(C(N)=O)CC2)cc1`: the activity change, negative = inhibition was 63.1% (inactive).
Take `Cc1ccccc1Nc1c([N+](=O)[O-])ccc2nonc12`: the activity change, negative = inhibition was -2.44% (inactive).
For `O=C1CC(c2ccc(F)cc2F)c2cc3c(cc2N1)OCO3` (stereo unspecified) the value was -1.6% (inactive); for `CCOC(=O)CSc1ccccn1`, -102% (active); for `Cc1ccc(CNC(=O)CCCNC(=O)c2ccc(Cl)cc2)n1C`, 43.4% (inactive).
The result for `CCN(C(=O)COC(=O)c1c(C)nn(-c2ccccc2)c1Cl)c1c(N)n(Cc2ccccc2)c(=O)[nH]c1=O` reads -3.2% (inactive).
The result for `CCCc1cc(=O)oc2c(C)c(O)c(CN3CCCCC3)cc12` reads -20.3% (inactive); that for `CC(=O)c1ccc(NC(=O)CSc2c(C(C)C)cnc3c2c(=O)n(C)c(=O)n3C)cc1`, -7.7% (inactive).
For `COCn1c(C(O)c2ccccc2)cc2ccccc21` (stereo unspecified), the activity change, negative = inhibition is 3.56% (inactive).
For `Cc1cc(C)cc(Oc2nc3c(C)cccn3c(=O)c2/C=C(\C#N)C(=O)NC2CCS(=O)(=O)C2)c1` (stereo unspecified) the value was 44.8% (inactive); for `COc1ccc(-c2nc3c(c(SCC(=O)Nc4ccc(C(=O)O)cc4)n2)Cc2ccccc2O3)cc1`, 42.3% (inactive).
The result for `CCOC(=O)c1cc2c(=O)n3ccccc3nc2n(CC2CCCO2)c1=NC(=O)c1ccc(C(C)(C)C)cc1` (stereo unspecified) reads 23.6% (inactive); that for `O=C(c1ccc(N2CCCC2=O)cc1)N1CCN(c2ccc(C(F)(F)F)cc2[N+](=O)[O-])CC1`, -85.8% (active).
`CCOc1ccccc1CNC(=O)c1cnc2c(-c3ccc(OCC)c(OCC)c3)c(C)nn2c1C`: the activity change, negative = inhibition is -3.31% (inactive).
For `CCOc1ccc(-c2cc(C(=O)N/N=C/c3ccc(O)cc3)c3ccccc3n2)cc1` the value was -83% (active); for `CCOC(=O)c1ccc(N2C(=O)c3n[nH]c(C)c3C2c2ccc(O)c(OC)c2)cc1` (stereo unspecified), -24.9% (inactive); for `COC(=O)c1cc(NC(=O)c2sc3ccccc3c2Cl)cc(C(=O)OC)c1`, 5.87% (inactive).
With `COc1ccc(C2(Nc3cccc(F)c3)C(=O)c3ccccc3C2=O)cc1`, the activity change, negative = inhibition is 3.54% (inactive).
The result for `COc1ccc(NC(=O)CCCN2C(=O)C(c3ccccc3)Oc3cccnc32)cc1` (stereo unspecified) reads 37.1% (inactive); that for `O=C(CSCc1cnn(-c2ccccc2)c1-n1cccc1)NCc1ccccc1Br`, -36.4% (inactive).
For `CCOC(=O)c1ccccc1NC(=O)CCc1c(C)nc2c(c1C)c(=O)n(C)c(=O)n2C` the value was 5.18% (inactive).

The values above are taken from PubChem BioAssay AID1259415 (National Center for Advancing Translational Sciences (NCATS), 2018).
